# From PubChem BioAssay
# Hits are enriched below; roughly 3.3% of the tested compounds scored in any of these assays.
# Sm TGR inh: S. mansoni TGR enzyme inhibition. AID 485364. 360,000 compounds, 3% hits. purified TGR, DTNB reduction, TNB absorbance 405 nm. Potency, µM (doses to about 114 µM), for the others: top-dose activity change, negative = inhibition, most hits filed as inhibitors; also: nearly all actives have a fitted effect of over 60% in size
#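 First, TGR (20 nM dispensed) and NADPH were mixed with compound. Second, a 15 min room-temperature incubation followed. Third, further NADPH and then DTNB were added to start the reaction. Finally, TNB absorbance was monitored kinetically.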
# AmpC no deterg: inhibitors of E. coli AmpC beta-lactamase without detergent. P00811. AmpC nitrocefin hydrolysis, absorbance 480 nm, 0.0001% Triton. Potency, µM (series often up to 57.1 µM), inactives show top-dose activity change, negative = inhibition, actives largely listed as inhibitors. 330,000 compounds, 0.52% hits;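 also: plate controls were no compound for no effect and no enzyme for full effect; nearly all actives have a fitted effect of over 20% in size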
# Target sequence (P00811 whole entry, looked up): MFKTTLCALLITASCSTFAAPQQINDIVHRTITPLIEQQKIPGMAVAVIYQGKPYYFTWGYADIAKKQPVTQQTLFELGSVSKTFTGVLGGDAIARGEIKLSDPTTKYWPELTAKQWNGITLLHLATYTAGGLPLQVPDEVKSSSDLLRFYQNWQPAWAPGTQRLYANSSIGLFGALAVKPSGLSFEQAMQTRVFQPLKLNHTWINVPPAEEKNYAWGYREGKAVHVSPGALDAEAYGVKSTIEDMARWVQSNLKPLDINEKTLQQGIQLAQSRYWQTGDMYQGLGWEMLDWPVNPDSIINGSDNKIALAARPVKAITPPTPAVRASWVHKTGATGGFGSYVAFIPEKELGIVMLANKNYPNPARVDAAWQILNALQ
#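 20 mM phosphate pH 7.0 + 0.01% (detergent screen) or 0.0001% Triton X-100; 5.3 nM AmpC reagent; cpd preinc 15 min RT; nitrocefin (800 uM stock) to start; A480 q20 s × 4 min; Activity was normalised to no-enzyme and no-compound control wells.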
# AmpC detergent: blocks E. coli AmpC beta-lactamase in detergent assay; P00811; AmpC hydrolysis of nitrocefin, absorbance 480 nm, 0.01% Triton; Potency, µM (series often up to 114 µM), for inactives: at the highest dose activity change, negative = inhibition, usual class: inhibitors; 370,000 compounds, 0.041% hits; AID 485294;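 also: 0% = no-compound wells and -100% = no-enzyme wells; nearly all actives have a fitted effect of over 25% in size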
#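 20 mM phosphate pH 7.0 + 0.01% (detergent screen) or 0.0001% Triton X-100; 5.3 nM AmpC reagent; cpd preinc 15 min RT; nitrocefin (800 uM stock) to start; A480 q20 s × 4 min; Activity was normalised to no-enzyme and no-compound control wells.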
# * hit, by the source's call; ? = inconclusive; . = not tested or not shown; [ ] = remark or other dose. Calls follow the shape of the dose curve; as a rule, active = well fitted curve in the direction sought with a large enough effect; inconclusive = small, poorly fitted or top-dose-only effect, or another doubt; inactive = no such curve, though single readings can be large; an effect the other way counts as inactive or inconclusive. Unless noted, % is scaled to controls: 0 for no effect and ±100 for the full control effect; potency is read from the fitted curve at half-maximal effect.
SMILES,Sm TGR inh,AmpC no deterg,AmpC detergent
COc1ccc(S(=O)(=O)N2CCCC2C(=O)NCc2ccccc2Cl)cc1 (configuration not stated),0%,5%,-1%
O=C(Cc1ccccc1)Nc1ccc2oc(-c3cccnc3)nc2c1,-4%,7%,2%
CC1CN(C(=O)N2CCC(C(=O)NCc3ccco3)CC2)c2ccccc2O1 (configuration not stated),-5%,.,-2%
CCOC(=O)c1ccc(NC(=O)Cn2ncc(Cl)c(Cl)c2=O)cc1,18µM*,-59%,-2%
Nc1cc(=O)[nH]c(SCC(=O)N2N=C(c3ccc(Cl)cc3)CC2c2ccco2)n1 (configuration not stated),.,-27%,5%
Cc1ccc(C2=CC(c3ccccc3F)n3c(nc4ccccc43)N2)cc1C (configuration not stated),-21%,.,-7%
N#CC1=C(N)OC2=C(C(=O)CC(c3ccccc3)C2)C1c1ccc2c(c1)OCO2 (configuration not stated),-5%,-32%,-23%
Clc1ccc(C2CC(c3ccccc3)Nc3ncnn32)cc1 (configuration not stated),-21%,1.3µM*,?
COc1cccc(N2CCN(C(=O)c3ccc4c(Cl)c5c(nc4c3)CCCC5)CC2)c1,-1%,.,12%
Cc1onc(-c2ccccc2)c1C(=O)Nc1cccc(C#N)c1,3%,11µM*,3%
COC(=O)c1ccsc1NC(=O)CCS(=O)(=O)c1ccccc1,10µM*,-3%,7%
COc1ccc(NC(=O)CSc2oc(-c3ccc(F)cc3)nc2S(=O)(=O)c2ccc(C)cc2)c(OC)c1,45µM*,.,6%
CC(C)(CNC(=O)c1cccc(S(=O)(=O)NCc2ccccc2)c1)N1CCOCC1,1%,-11%,3%
Cc1ccc(N2CCN(C(=O)c3nn(C)c4c3CSc3ccccc3-4)CC2C)cc1 (configuration not stated),4%,.,-7%
Cc1nc(COC(=O)c2cc(O)c3ccccc3c2O)cs1,18µM*,-33%,-10%
Cc1ccccc1Nc1c(-c2c[nH]c3ccccc23)nc2cccc(C)n12,1%,.,10%
FC(F)Sc1ccc(NC(=S)NCc2ccccc2)cc1,4%,-33%,7%
CC(C)c1ccc(S(=O)(=O)/N=C2/C=CC(=O)c3ccccc32)cc1,8.9µM*,28µM*,0%
CC(=O)Oc1c(Br)cc(N(C(C)=O)S(=O)(=O)c2ccccc2)c2ccccc12,3.5µM*,-8%,0%
Cc1ccc2c(CNCc3ccc(C)o3)c(C(=O)O)n(Cc3ccccc3C)c2c1,-8%,.,?
O=C(NCCCc1ccccc1)c1ccc(CS(=O)Cc2ccc(Cl)cc2)o1 (configuration not stated),?,95%,2%
COc1ccc(-c2noc(CSc3nnc(-c4ccncc4)n3-c3ccc(C)cc3)n2)cc1OC,-4%,.,4%
COc1ccccc1NC(=O)c1cc(S(=O)(=O)NCCC2=CCCCC2)ccc1F,6%,.,8%
O=C(COC(=O)c1ccccc1Nc1ccccc1)Nc1ccccc1,-6%,7.1µM*,?
CCc1ccccc1NC(=O)Nc1cc(C(=O)NCc2ccc(OC)cc2)ccc1N1CCCC1,-3%,.,-4%
SMILES,Sm TGR inh,AmpC no deterg,AmpC detergent
Cc1ccc(-c2nc(CS(=O)(=O)CC(=O)NC3CCCCCC3)c(C)o2)cc1,25µM*,14%,-6%
CC(=O)c1cccc(NC(=O)C2=CC(c3ccc4c(c3)OCO4)=NS(=O)(=O)N2C)c1,1%,10µM*,-5%
COc1ccc(/C(C)=N/NC(=O)c2ccc(NS(=O)(=O)c3cccs3)cc2)cc1,-9%,10µM*,-10%
CC(C)N1CCc2c(sc(NC(=O)c3ccco3)c2C(N)=O)C1,50µM*,-17%,-8%
CCOC(=O)c1ccc(NC(=O)c2cn(-c3ccccc3)nc2-c2ccc(OC)c(OC)c2)cc1,4%,.,13%
O=S1(=O)C=C(SCc2ccc(Cl)c(Cl)c2)Nc2ccccc21,10%,18µM*,1%
O=C(NC(=S)Nc1cc(C(F)(F)F)ccc1Cl)c1ccccc1,-12%,-24%,-4%
O=[N+]([O-])c1cc([N+](=O)[O-])c2nonc2c1Nc1ccc(O)cc1,32µM*,-37%,4%
O=c1c2ccccc2nc2n1CCCS2,6%,-8%,1%
CCN1C(=O)c2ccccc2Sc2ccc(NC(=O)c3ccc(C#N)cc3)cc21,7%,.,10%
Cc1ccc(CN2C(=O)CC(c3ccc(Cl)cc3)c3c(C)nn(-c4nc(C)cc(C)n4)c32)cc1 (configuration not stated),2%,.,25%
COc1ccccc1N1CCN(C(=O)CSc2nc(-c3ccco3)cc(C(F)(F)F)n2)CC1,35µM*,134%,-3%
CCOC(=O)C1(Cc2ccccc2C)CCCN(Cc2cn(C)nc2C)C1 (configuration not stated),-2%,55%,-9%
CCn1cc(C(=O)Nc2ccc(C(C)C)cc2)c2cc(OC)c(OC)cc2c1=O,1%,.,5%
CC(=O)N1c2ccccc2C(=O)C1N1CCN(c2ccccc2F)CC1 (configuration not stated),-19%,.,1%
COc1ccc(CCNC(=O)CSc2nc(-c3ccc(F)cc3)cc(C(F)(F)F)n2)cc1OC,3%,.,22%
Cc1ccccc1NC(=S)NC(=O)/C=C/c1ccco1,6.3µM*,5.6µM*,-3%
COc1cc(OC)c2c(C)c(CC(=O)NCc3ccccc3OC)c(=O)oc2c1,-5%,.,8%
COc1cccc(NC(=O)C2CCN(S(=O)(=O)c3c(C)noc3/C=C/c3cccs3)CC2)c1,11%,.,2%
Clc1ccc2c(c1)C1OCCC1C(c1ccco1)N2 (configuration not stated),32µM*,-16%,?
Cc1cc(C)cc(NC(=O)c2ccc3c(O)c(S(=O)(=O)c4ccccc4)c(=O)[nH]c3c2)c1,-2%,.,19%
COc1cccc(CNC(=O)CCn2c(=O)c3cccn3c3ccc(F)cc32)c1OC,-16%,.,1%
O=S(=O)(c1ccc(Br)cc1)c1nnn2c1nc(NCc1cccs1)c1sccc12,7%,.,14%
COC(=O)NCC(c1cccnc1)N1CCOCC1 (configuration not stated),-29%,-19%,-3%
CCN(CC)S(=O)(=O)c1cccc(NC(=O)CN2C(=O)c3ccc([N+](=O)[O-])cc3C2=O)c1,-13%,8.9µM*,?
SMILES,Sm TGR inh,AmpC no deterg,AmpC detergent
COC(=O)c1sccc1S(=O)(=O)N1CCN(c2cccc(C)c2)C(C)C1 (configuration not stated),-2%,.,9%
O=C(CCS(=O)(=O)c1nc(-c2cccs2)cc(C(F)(F)F)n1)Nc1ccc(F)c(Cl)c1,-28%,.,?
Cc1ccc(C(=O)C2=C(O)C(=O)N(c3ncccn3)C2c2cccc(Cl)c2)o1 (configuration not stated),11µM*,-19%,-7%
O=C(CCCn1c(=O)c2cccn2c2cccnc21)Nc1ccccc1C(F)(F)F,-2%,.,-5%
Cc1cc(C)nc(SC2=CS(=O)(=O)c3ccccc32)n1,-23%,-19%,1%
COc1ccccc1NC(=O)CN1CCN(CC(=O)Nc2ccc3c(c2)OCO3)CC1,-27%,59%,0%
CC(=O)N1c2ccc(Cl)cc2C2OCCC2C1c1ccco1 (configuration not stated),-14%,16%,-2%
CCN1CCN(Cc2c(O)ccc3c2O/C(=C\c2ccc(C)cc2)C3=O)CC1,?,45%,-1%
CC(C)N1CC2=C(OC(N)=C(C#N)C2c2cccnc2)/C(=C/c2cccnc2)C1 (configuration not stated),-20%,26%,-10%
Cn1c(-c2ccc(Br)o2)nc2ccccc21,18µM*,-2%,?
Cc1cccc(N2C(=O)CSC23C(=O)N(Cc2cccc(C(F)(F)F)c2)c2ccccc23)c1 (configuration not stated),8%,.,0%
C/C(=N\NC(=O)C1CCCN(S(=O)(=O)c2ccccc2)C1)c1ccncc1 (configuration not stated),6%,-18%,4%
O=C(CSc1nnc(CNC(=O)c2ccccc2)n1-c1cccc(Cl)c1)Nc1ccccc1F,-1%,.,11%
Cc1ccc(S(=O)(=O)N(C)c2ccc(OCC(=O)Nc3nnc(C4CC4)s3)cc2)cc1,-4%,14µM*,-2%
COCCc1nn2c(=O)cc(COC(=O)c3ccc4c(c3)OCO4)nc2s1,-2%,.,12%
CCC(=O)N1CCCc2cc(S(=O)(=O)N3CCC(C(=O)NC4CCC(C)CC4)CC3)ccc21 (configuration not stated),-4%,.,-6%
